Experiment [1] can be described thus: ATG_M_32_CIS: Attagene CIS-FACTORIAL HepG2 Assay for M32 Transcription Factor (Internal Marker) (AID 2282949).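 Note: background control marker of the multiplexed CIS panel rather than a real target.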 The following applies: HepG2 Attagene cis-factorial M32 reporter, mRNA; actives raise or lower the signal. The procedure, abridged: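 Using DMSO as baseline, bidirectional curve fits were applied to reporter mRNA signals. These came from transiently transfected HepG2 cells exposed for 24 h, with RNA analysed by RT-PCR, FAM primer extension, HpaI digestion and CE.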

Experiment [2] in a line: ATG_M_06_CIS: Attagene CIS-FACTORIAL HepG2 Assay for M06 Transcription Factor (Internal Marker) (AID 2282950). To be noted: HepG2 Attagene CIS-FACTORIAL M06 internal marker reporter; actives raise or lower the signal. The gist of the method: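 Serves as a background control readout. Transfected HepG2 exposed to compounds for 24 h, then reporter transcripts quantified by fluorescent RT-PCR and capillary electrophoresis. Both directions fitted against DMSO baseline.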

For experiment [3], the target named is Hypoxia-inducible factor 1-alpha (Homo sapiens) (UniProt Q16665). Put plainly: ATG_HIF1a_CIS: Attagene CIS-FACTORIAL HepG2 Assay for human Hypoxia Inducible Factor 1 (HIF1A) (AID 2282951). To be noted: HepG2 Attagene cis-factorial HIF1a reporter transcription; actives raise or lower the signal. The gist of the method:
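Measures endogenous transcription-factor activity through cis-regulated reporter mRNA in HepG2. Cells dosed 24 h; transcripts quantified by RT-PCR with 6-FAM-labelled products separated by capillary electrophoresis; DMSO serves as negative control.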

In experiment [4] the target is Hepatocyte nuclear factor 6 (Homo sapiens) (UniProt Q9UBC0). Briefly: ATG_HNF6_CIS: Attagene CIS-FACTORIAL HepG2 Assay for human Hepatocyte Nuclear Factor 6 (HNF6) (AID 2282952). To be noted: HepG2 Attagene cis-factorial HNF6 reporter transcription; actives raise or lower the signal. The gist of the method: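 Endogenous transcription factor activity in human HepG2 liver cells was captured through cis-regulated reporter constructs. After 24 h treatment, reporter mRNA was measured by RT-PCR with capillary electrophoresis, and activity was fitted in both directions relative to DMSO.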

The target in experiment [5] is Heat shock factor protein 1 (Homo sapiens) (UniProt Q00613). Put plainly: ATG_HSE_CIS: Attagene CIS-FACTORIAL HepG2 Assay for human Heat Shock Transcription Factor 1 (HSE) (AID 2282953). To be noted: HepG2 HSE cis-reporter, Attagene RNA transcription; actives raise or lower the signal. The procedure, abridged:
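Endogenous transcription factor activity in transiently transfected HepG2, read as reporter mRNA by RT-PCR with fluorescent capillary electrophoresis after 24 h. Gain or loss of signal fitted versus DMSO baseline.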

The nature of experiment [6]: ATG_MRE_CIS: Attagene CIS-FACTORIAL HepG2 Assay for human Metal Responsive Element (MRE) (AID 2282954). The following applies: HepG2 MRE cis-reporter transcription, Attagene multiplex; actives raise or lower the signal. The gist of the method: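 RT-PCR/capillary electrophoresis readout of reporter mRNA, 24 h post-dosing, in HepG2 cells transfected with multiplexed cis-regulated reporter constructs. Gain or loss of signal fitted bidirectionally against DMSO baseline.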

Experiment [7] concerns the target Paired box protein Pax-6 (Homo sapiens) (UniProt P26367). Put plainly: ATG_Pax6_CIS: Attagene CIS-FACTORIAL HepG2 Assay for human Paired Box 6 (PAX6) (AID 2282956). To be noted: HepG2 CIS-FACTORIAL PAX6 reporter transcription, RNA readout; actives raise or lower the signal. The gist of the method: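 Read-out is reporter transcript level, measured by RT-PCR with fluorescent primer extension and capillary electrophoresis after 24 h dosing of transfected HepG2 cells. Activity in either direction fitted relative to DMSO control.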

A short description of experiment [8]: ATG_PXRE_CIS: Attagene CIS-FACTORIAL HepG2 Assay for human Pregnane X Receptor Element (PXRE) (AID 2282957). The following applies: HepG2 Attagene CIS-FACTORIAL PXRE reporter, mRNA; actives raise or lower the signal. The gist of the method: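 Endogenous transcription factor activity in HepG2 was gauged through induction of reporter mRNA driven by a cis-regulating promoter element, sampled 24 h post-treatment. Activity was fitted in both directions against DMSO negative control.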

Experiment [9] in a line: ATG_RORE_CIS: Attagene CIS-FACTORIAL HepG2 Assay for human RAR-related Orphan Receptor Element (RORE) (AID 2282959). To be noted: HepG2 Attagene cis-factorial RORE reporter, mRNA; actives raise or lower the signal. The procedure, abridged:
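Cells were HepG2 carrying transfected cis-regulated reporter constructs, dosed for 24 hours. Total RNA was reverse-transcribed and reporter cDNA amplified, fluorescently labeled and sized by capillary electrophoresis. Activity was fitted bidirectionally relative to DMSO.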

Experiment [10] can be described thus: ATG_Sox_CIS: Attagene CIS-FACTORIAL HepG2 Assay for human SRY-box transcription factor (SOX) (AID 2282960). To be noted: HepG2 Attagene cis-factorial SOX reporter, mRNA; actives raise or lower the signal. The procedure, abridged:
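Transient MRTU transfection of HepG2; 24 h compound incubation; TriZol RNA, oligo(dT) RT, PCR, 6-FAM primer extension, HpaI cut, CE. Bidirectional fit, DMSO = baseline.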

The target of experiment [11] is Transcription factor Sp1 (Homo sapiens) (UniProt P08047). Put plainly: ATG_Sp1_CIS: Attagene CIS-FACTORIAL HepG2 Assay for human Specificity Protein 1 (Sp1) (AID 2282961). The following applies: HepG2 Sp1 cis-reporter transcription, actives raise or lower the signal. The gist of the method:
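Endogenous Sp1 activity was gauged in human liver HepG2 cells bearing transfected reporter units under a cis-regulating promoter. After 24 h dosing, reporter mRNA was quantified by RT-PCR with capillary electrophoresis, and activity fitted bidirectionally versus DMSO.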

In experiment [12] the target is Signal transducer and activator of transcription 3 (Homo sapiens) (UniProt P40763). Briefly: ATG_STAT3_CIS: Attagene CIS-FACTORIAL HepG2 Assay for human Signal Transducer and Activator of Transcription 3 (STAT3) (AID 2282963). To be noted: HepG2, Attagene cis-factorial STAT3 reporter transcription; actives raise or lower the signal. The gist of the method: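 Readout: fluorescent reporter mRNA fragments resolved by capillary electrophoresis. Setup: HepG2 transfected with MRTUs reporting endogenous transcription-factor activity, dosed 24 h. Gain or loss of signal fitted bidirectionally against DMSO control.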

Experiment [13] is described as follows: ATG_TA_CIS: Attagene CIS-FACTORIAL HepG2 Assay for human TA Basal Promoter (AID 2282964). The following applies: HepG2 Attagene CIS-factorial TA basal promoter reporter; actives raise or lower the signal. The procedure, abridged:
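Background-control readout: TA basal promoter reporter mRNA, fitted in both directions relative to DMSO. Measured by RT-PCR and capillary electrophoresis 24 hours after treating HepG2 human liver cells transiently carrying multiplexed cis-regulated reporter constructs.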

Experiment [14] can be described thus: ATG_TAL_CIS: Attagene CIS-FACTORIAL HepG2 Assay for human TAL Basal Promoter (AID 2282966).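 Note: background control endpoint measuring basal TAL promoter reporter mRNA not a specific factor.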 To be noted: HepG2 Attagene cis-factorial TAL promoter reporter; actives raise or lower the signal. The gist of the method: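 Endogenous transcription-factor activity is sensed in HepG2 cells through transfected cis-promoter reporter constructs. After 24 h dosing, reporter transcripts are quantified by RT-PCR and capillary electrophoresis. Gain or loss of signal is fitted relative to DMSO.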

The nature of experiment [15]: ATG_TGFb_CIS: Attagene CIS-FACTORIAL HepG2 Assay for human Transforming Growth Factor (TGF) (AID 2282967). The following applies: HepG2 Attagene CIS TGFb reporter, mRNA transcription; actives raise or lower the signal. The procedure, abridged: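 Endogenous TGFB1-linked transcription factor activity read as reporter mRNA via RT-PCR and capillary electrophoresis, 24 h after dosing transiently transfected HepG2 cells. Gain or loss of signal fitted relative to DMSO.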

A short description of experiment [16]: ATG_VDRE_CIS: Attagene CIS-FACTORIAL HepG2 Assay for human Vitamin D Receptor Element (VDRE) (AID 2282968). To be noted: HepG2 VDRE cis-reporter transcription, actives raise or lower the signal. The gist of the method:
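Transient MRTU transfection of HepG2, 24 h compound exposure. Readout: reporter transcripts via RT-PCR and capillary electrophoresis, fluorescence. Bidirectional fit vs DMSO.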

Experiment [17] can be described thus: ATG_TCF_b_cat_CIS: Attagene CIS-FACTORIAL HepG2 Assay for human T-Cell-Factor with beta-catenin (TCF/b-cat) (AID 2282965). The following applies: HepG2 TCF/beta-catenin cis-reporter transcription, actives raise or lower the signal. The procedure, abridged:
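Cells of the HepG2 line carry transiently transfected reporter units whose promoters respond to endogenous factors. Twenty-four hours post-dosing, reporter mRNA induction is measured by fluorescent RT-PCR and capillary electrophoresis, with DMSO as baseline.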

Experiment [18] can be described thus: ATG_PPRE_CIS: Attagene CIS-FACTORIAL HepG2 Assay for human Peroxisome Proliferator-activated Response Element (PPRE) (AID 2282958). To be noted: HepG2 PPRE cis-element reporter, Attagene transcription factor profiling; actives raise or lower the signal. The procedure, abridged: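 Cells are first transfected transiently with the multiplexed reporter library, then dosed for 24 h. Total RNA is reverse-transcribed, amplified, fluorescently end-labeled and HpaI-cut before capillary electrophoresis; activity is fitted bidirectionally against DMSO controls.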

Experiment [19] in a line: ATG_SREBP_CIS: Attagene CIS-FACTORIAL HepG2 Assay for human Sterol Regulatory Element Binding (SREBP) (AID 2282962). The following applies: HepG2 Attagene cis-factorial SREBP reporter, mRNA; actives raise or lower the signal. The gist of the method:
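Endogenous SREBP activity read as cis-element-driven reporter transcript in transiently transfected HepG2, 24 h post-dosing; quantified via RT-PCR plus capillary electrophoresis of fluorescent fragments. Gain or loss of signal fitted relative to DMSO baseline.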

This passage reports outcome and AC50 results from PubChem BioAssay (EPA / NIEHS).

Active and inactive are the calls of the source. Rule for the calls: active = hit-call score of the fitted dose curve at least 0.9, where 1 is the maximum; inactive = score below 0.9.

Sequence of Paired box protein Pax-6 (Homo sapiens) (P26367 whole entry, looked up): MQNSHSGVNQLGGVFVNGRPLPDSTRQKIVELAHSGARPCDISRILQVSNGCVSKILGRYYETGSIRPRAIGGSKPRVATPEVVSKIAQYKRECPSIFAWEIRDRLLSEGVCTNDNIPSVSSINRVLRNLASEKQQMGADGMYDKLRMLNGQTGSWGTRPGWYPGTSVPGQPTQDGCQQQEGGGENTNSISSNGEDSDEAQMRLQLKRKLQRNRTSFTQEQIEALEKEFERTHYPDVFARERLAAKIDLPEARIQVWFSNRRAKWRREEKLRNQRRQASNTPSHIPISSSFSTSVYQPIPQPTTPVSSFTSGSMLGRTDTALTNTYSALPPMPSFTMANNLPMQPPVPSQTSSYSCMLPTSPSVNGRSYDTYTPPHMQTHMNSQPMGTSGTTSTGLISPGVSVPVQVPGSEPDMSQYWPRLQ
Sequence of Signal transducer and activator of transcription 3 (Homo sapiens) (P40763 whole entry, looked up, the tested form may be a part): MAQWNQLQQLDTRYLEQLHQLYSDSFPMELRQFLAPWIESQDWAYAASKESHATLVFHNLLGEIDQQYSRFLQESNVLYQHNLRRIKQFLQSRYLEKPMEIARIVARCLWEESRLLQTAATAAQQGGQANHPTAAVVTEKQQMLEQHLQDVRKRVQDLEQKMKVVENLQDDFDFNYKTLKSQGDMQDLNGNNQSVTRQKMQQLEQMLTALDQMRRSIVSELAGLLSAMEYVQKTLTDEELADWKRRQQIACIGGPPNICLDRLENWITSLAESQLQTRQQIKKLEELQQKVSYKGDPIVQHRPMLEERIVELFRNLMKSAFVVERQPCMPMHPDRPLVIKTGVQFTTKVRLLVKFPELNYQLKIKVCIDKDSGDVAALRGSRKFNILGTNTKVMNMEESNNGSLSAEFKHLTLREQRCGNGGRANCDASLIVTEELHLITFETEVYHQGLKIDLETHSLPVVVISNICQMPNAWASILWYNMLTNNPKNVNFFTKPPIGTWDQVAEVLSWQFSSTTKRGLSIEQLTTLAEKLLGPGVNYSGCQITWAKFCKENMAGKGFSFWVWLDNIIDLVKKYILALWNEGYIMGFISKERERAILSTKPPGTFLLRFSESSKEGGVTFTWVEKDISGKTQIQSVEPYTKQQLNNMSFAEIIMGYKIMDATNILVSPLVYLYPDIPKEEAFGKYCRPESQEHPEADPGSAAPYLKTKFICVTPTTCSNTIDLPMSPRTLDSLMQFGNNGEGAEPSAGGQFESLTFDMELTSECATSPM
Sequence of Transcription factor Sp1 (Homo sapiens) (P08047 whole entry, looked up): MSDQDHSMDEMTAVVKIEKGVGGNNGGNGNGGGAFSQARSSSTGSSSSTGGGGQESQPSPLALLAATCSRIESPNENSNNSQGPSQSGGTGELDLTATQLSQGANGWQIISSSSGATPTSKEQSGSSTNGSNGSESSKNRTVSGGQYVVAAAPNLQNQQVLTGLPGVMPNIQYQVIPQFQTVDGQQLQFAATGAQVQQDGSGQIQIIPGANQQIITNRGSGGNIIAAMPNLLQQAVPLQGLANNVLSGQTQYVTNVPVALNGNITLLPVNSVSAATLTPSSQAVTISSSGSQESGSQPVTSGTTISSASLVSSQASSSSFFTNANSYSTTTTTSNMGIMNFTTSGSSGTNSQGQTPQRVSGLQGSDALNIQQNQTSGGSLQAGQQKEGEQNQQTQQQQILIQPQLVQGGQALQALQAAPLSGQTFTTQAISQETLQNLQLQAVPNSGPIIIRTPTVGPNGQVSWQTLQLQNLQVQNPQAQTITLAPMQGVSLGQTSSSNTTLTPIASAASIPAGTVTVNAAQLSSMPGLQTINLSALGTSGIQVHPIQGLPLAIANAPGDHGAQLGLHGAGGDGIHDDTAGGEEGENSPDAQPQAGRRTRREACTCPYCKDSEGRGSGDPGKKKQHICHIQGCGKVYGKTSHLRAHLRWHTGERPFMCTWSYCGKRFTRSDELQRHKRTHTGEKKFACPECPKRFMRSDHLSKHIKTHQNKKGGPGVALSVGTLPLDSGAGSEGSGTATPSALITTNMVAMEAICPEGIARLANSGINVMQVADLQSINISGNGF
Sequence of Hypoxia-inducible factor 1-alpha (Homo sapiens) (Q16665 whole entry, looked up): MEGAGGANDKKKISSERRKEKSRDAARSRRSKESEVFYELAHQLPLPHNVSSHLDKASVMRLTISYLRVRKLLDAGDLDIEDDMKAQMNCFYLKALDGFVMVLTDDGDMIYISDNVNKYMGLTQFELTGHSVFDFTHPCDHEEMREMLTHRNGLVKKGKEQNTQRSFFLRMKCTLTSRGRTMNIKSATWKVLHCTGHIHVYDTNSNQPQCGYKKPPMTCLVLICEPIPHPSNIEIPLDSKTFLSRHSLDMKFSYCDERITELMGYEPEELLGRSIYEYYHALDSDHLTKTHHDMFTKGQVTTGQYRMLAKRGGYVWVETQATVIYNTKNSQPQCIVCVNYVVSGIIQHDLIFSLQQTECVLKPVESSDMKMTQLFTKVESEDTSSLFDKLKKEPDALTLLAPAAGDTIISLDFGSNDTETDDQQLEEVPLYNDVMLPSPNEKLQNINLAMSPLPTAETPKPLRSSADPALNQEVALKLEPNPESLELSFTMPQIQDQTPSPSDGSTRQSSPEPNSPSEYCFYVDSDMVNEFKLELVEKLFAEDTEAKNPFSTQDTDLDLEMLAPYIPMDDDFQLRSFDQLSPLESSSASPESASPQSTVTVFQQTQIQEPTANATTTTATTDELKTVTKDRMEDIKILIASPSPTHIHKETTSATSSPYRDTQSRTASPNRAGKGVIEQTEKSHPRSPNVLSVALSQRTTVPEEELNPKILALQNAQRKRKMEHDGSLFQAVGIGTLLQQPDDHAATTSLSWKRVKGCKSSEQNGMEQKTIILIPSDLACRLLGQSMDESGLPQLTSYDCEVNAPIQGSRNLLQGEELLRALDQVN
Sequence of Heat shock factor protein 1 (Homo sapiens) (Q00613 whole entry, looked up): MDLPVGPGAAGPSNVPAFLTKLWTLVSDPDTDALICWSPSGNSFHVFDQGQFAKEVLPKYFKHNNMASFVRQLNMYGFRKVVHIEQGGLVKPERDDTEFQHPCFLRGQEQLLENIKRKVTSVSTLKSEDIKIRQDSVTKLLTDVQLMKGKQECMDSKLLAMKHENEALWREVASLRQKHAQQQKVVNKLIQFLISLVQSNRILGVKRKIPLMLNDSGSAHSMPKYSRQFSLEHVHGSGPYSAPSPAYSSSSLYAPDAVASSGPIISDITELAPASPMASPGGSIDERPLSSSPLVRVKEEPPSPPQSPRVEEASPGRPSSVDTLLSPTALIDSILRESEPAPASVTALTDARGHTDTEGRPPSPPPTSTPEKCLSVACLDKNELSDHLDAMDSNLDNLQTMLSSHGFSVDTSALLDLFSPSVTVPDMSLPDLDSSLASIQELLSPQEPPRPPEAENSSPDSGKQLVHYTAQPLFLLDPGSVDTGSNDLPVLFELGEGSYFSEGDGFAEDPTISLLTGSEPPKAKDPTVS
Sequence of Hepatocyte nuclear factor 6 (Homo sapiens) (Q9UBC0 whole entry, looked up): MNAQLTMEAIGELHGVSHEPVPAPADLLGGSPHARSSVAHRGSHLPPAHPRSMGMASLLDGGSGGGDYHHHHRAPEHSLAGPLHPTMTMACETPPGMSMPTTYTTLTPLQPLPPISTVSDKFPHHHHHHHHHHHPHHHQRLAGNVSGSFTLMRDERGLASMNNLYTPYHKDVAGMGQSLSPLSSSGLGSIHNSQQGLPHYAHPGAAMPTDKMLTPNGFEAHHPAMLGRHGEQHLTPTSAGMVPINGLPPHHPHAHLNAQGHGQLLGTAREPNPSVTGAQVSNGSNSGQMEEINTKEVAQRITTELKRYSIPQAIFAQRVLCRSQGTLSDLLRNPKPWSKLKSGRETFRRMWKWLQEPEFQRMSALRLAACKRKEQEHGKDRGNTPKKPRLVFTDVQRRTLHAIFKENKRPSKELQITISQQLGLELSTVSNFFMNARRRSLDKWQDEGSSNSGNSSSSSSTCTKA

Broadly, the AC50 is the midpoint of the concentration-response curve, whichever way the signal moves. As for `O=NN1CCCCCC1`, the molecule was called inactive in [1], in experiment [2], in [3], in [4], in experiment [5] and in experiment [6]. Moreover, the outcome in experiment [7], in [9], in [10], in experiment [11], in [12] and in experiment [13] was inactive. Moreover, the molecule was called inactive in experiment [14], in experiment [15] and in experiment [16]. In [8], the AC50 was 53 µM (active).
In the case of `O=C(CBr)c1ccc(O)cc1`, the call in experiment [1], in [2], in experiment [3], in experiment [4], in experiment [5] and in experiment [6] was inactive. Besides, the result in experiment [7], in experiment [8], in [9], in experiment [10], in [11] and in experiment [12] was inactive. The call in [13], in [17], in experiment [14], in [15] and in [16] was inactive.
`CCCCOC(C)=O`: the outcome in experiment [1], in experiment [2], in experiment [3], in [4], in [6] and in experiment [7] was inactive. Besides, the molecule was called inactive in [18], in experiment [9], in [10], in experiment [11], in [19] and in experiment [12]. In addition, the molecule was classed as inactive in experiment [13], in [14] and in experiment [15].
Take `C=C(C)[C@@H]1CC=C(C=O)CC1`: the call in experiment [1], in experiment [2], in experiment [3], in experiment [4], in [5] and in experiment [18] was inactive. In addition, the outcome in [9], in experiment [10], in [11], in experiment [19], in experiment [12] and in experiment [13] was inactive. The result in experiment [14] and in experiment [16] was inactive. Besides, in experiment [6], the AC50 was 85.2 µM (active).
On to `CCOc1ccc(N)cc1`, for which the molecule was called inactive in [1], in experiment [2], in experiment [3], in experiment [4], in experiment [5] and in [6]. In addition, the molecule was called inactive in experiment [7], in experiment [9], in experiment [11], in experiment [19], in [12] and in experiment [13]. In addition, the result in experiment [17], in [14], in experiment [15] and in experiment [16] was inactive. In experiment [8], the half-maximal activity concentration (AC50) was 46.6 µM (active).
With `OC(Cc1ccccc1Cl)(Cn1cncn1)C1(Cl)CC1` (configuration not stated), the molecule was classed as inactive in experiment [1], in [2], in experiment [3], in experiment [4], in experiment [5] and in [7]. The result in [18], in [9], in experiment [10], in experiment [11], in [19] and in [12] was inactive. Besides, the call in experiment [13], in experiment [17], in experiment [14] and in experiment [15] was inactive. The half-maximal activity concentration (AC50) is 37.3 µM (active) in experiment [6] and 26 µM (active) in experiment [16].
For the molecule `CCOP(=O)(OCC)SCCSCC`, the molecule was called inactive in [1], in experiment [2], in experiment [3], in experiment [4], in [5] and in [6]. The molecule was called inactive in experiment [7], in experiment [9], in experiment [10], in experiment [11], in experiment [19] and in [12]. Further, the call in [13], in experiment [17], in [14], in experiment [15] and in experiment [16] was inactive.
Regarding `CCN(CC)C(=O)C(Cl)=C(C)OP(=O)(OC)OC`, the outcome in experiment [1], in [2], in experiment [3], in [4], in experiment [5] and in [6] was inactive. For the same molecule, the outcome in experiment [18], in experiment [9], in [10], in experiment [11], in experiment [19] and in [12] was inactive. In addition, the molecule was called inactive in [13], in experiment [14], in experiment [15] and in experiment [16]. Also, in experiment [8], the concentration at half-maximal activity (AC50) is 11.3 µM (active).
